What is called inhibition is the drop in the measured response relative to a control, in per cent.

This is an account of results in PubChem BioAssay.

For some of these results: Entries with a potency or affinity are not part of this list. Active and inactive are the calls of the source.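 How the source made its calls, unless noted: active means primary screen active and over 50% activation in each of two duplicate runs; inactive means the rest.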

Experiment [1] relates to TRPC4 beta (transient receptor potential cation channel C4), mouse. The experiment in a line: TRPC4 cation channel opening, retest – cell-based, Fluo4 calcium, HEK293 TRPC4beta/mu-opioid, duplicates, 10 µM, confirmation (AID 2426;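 active means fluorescence ratio normalized to control raised more than 50% in primary screen plus both repeat runs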). The note with it: Fluo4 calcium fluorescence, at 10 µM; active compounds read high.
In experiment [2] the test system is transient receptor potential cation channel C4 beta (TRPC4), mouse. The experiment is described as follows: TRPC4 cation channel opening, second retest – cell-based, second round, Fluo4, HEK293 TRPC4beta/mu-opioid, 1 µM, confirmation (AID 2461). The note with it: Fluo4 calcium fluorescence, at 1 µM; active compounds read high.
For experiment [3], the system named is TRPC4 (transient receptor potential cation channel C4 beta), mouse. The experiment in a line: potentiation of DAMGO EC20 TRPC4 response – cell-based, second round, Fluo-4, HEK293 TRPC4beta/mu-opioid, 1 µM, confirmation (AID 2554;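 active means primary screen hit whose fluorescence ratio, in both repeats, exceeds the weak agonist control mean by 3 SD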). The note with it: DAMGO EC20, Fluo-4 calcium flux, at 1 µM; active compounds read high. A general note: A change in cytosolic calcium serves as a functional read-out for many receptors and channels.

Experiment [4] has as its system TRPC4 beta (transient receptor potential cation channel C4), mouse. The experiment in a line: potentiation of DAMGO EC20 TRPC4 response – cell-based, Fluo-4, HEK293 TRPC4beta/mu-opioid, confirmation (AID 2555;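 active means primary screen hit whose calcium fluorescence ratio, in both repeats, exceeds the weak agonist control mean by 3 SD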). Conditions: DAMGO EC20, Fluo-4 calcium flux, at 10 µM; active compounds read high.
Experiment [5] deals with Short transient receptor potential channel 4 (Mus musculus) (UniProt Q9QUQ5). The experiment is described as follows: blockers of DAMGO-evoked TRPC4 calcium flux – cell-based, Fluo4, HEK293 TRPC4beta/mu-opioid, confirmation (AID 2636;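 active means calcium signal cut by more than 3 SD below the full-agonist control yet still positive, in both repeats and the earlier primary screen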). Conditions: at 10 µM; active compounds read high.
Short transient receptor potential channel 4 (Mus musculus), sequence (Q9QUQ5 whole entry, looked up): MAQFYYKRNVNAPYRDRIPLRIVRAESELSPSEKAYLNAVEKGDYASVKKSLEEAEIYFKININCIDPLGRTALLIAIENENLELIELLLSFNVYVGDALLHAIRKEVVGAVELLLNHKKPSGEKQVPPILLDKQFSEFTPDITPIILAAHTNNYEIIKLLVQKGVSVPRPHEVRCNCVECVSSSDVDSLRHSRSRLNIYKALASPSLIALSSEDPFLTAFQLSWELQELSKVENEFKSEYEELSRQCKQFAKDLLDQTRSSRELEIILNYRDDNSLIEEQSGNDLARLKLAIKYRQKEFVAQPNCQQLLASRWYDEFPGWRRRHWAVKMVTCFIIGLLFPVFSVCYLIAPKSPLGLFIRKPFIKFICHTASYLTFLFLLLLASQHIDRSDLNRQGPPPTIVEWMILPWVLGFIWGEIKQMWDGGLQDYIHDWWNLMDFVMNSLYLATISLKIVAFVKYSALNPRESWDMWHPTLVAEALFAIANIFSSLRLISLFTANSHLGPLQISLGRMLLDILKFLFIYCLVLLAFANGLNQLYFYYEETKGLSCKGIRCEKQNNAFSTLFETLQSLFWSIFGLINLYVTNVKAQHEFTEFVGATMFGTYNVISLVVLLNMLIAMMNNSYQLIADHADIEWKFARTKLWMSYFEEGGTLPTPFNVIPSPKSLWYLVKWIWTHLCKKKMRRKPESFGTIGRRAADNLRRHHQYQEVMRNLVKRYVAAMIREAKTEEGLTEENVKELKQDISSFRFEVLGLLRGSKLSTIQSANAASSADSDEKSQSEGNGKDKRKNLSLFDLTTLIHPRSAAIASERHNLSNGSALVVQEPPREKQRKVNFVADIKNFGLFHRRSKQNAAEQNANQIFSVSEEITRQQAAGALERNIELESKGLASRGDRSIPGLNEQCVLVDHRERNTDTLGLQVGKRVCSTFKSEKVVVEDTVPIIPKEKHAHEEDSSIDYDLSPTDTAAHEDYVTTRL
Experiment [6] has the same target. The experiment is described as follows: blockers of DAMGO-evoked TRPC4 calcium flux – cell-based, second round, Fluo4, HEK293 TRPC4beta/mu-opioid, 1 µM, confirmation (AID 2637;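 active means calcium signal ratio cut to more than 3 SD under the fully stimulated control mean yet still positive, in both repeats and the primary screen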;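 on inhibition: percent of integrated ratio relative to wells lacking test compound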). The note with it: at 1 µM; active compounds read high.
Experiment [7] has the same target. The experiment is described as follows: calcium entry via TRPC4 opening agents – cell-based, HEK293 TRPC4/mu-opioid, Fluo-4 calcium, dose response (AID 434937;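 active means primary screen activator hit with a dose response curve and TRPC4 channel activation at any tested dose; inactive means no activation, no dose response, or not a primary hit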).
The target is the same in experiment [8]. The experiment is described as follows: potentiation of DAMGO-evoked TRPC4 calcium signal – cell-based, HEK293 TRPC4/mu-opioid, Fluo-4 calcium, EC20 DAMGO, dose response (AID 434941;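 active means earlier screen potentiator hit that boosts the TRPC4 ion channel at some dose, with a dose response; inactive means no potentiation, no dose response, or not a prior hit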;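 further: calcium entry triggered by an EC20 dose of DAMGO at the co-expressed mu-opioid receptor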).
Experiment [9] has the same target. The experiment in a line: block of DAMGO-driven TRPC4 calcium entry – cell-based, HEK293 TRPC4/mu-opioid, Fluo-4 calcium, dose response (AID 434942;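 active means primary screen inhibitor hit that blocks the TRPC4 channel at some tested dose, yielding a dose curve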).
The target of experiment [10] is Short transient receptor potential channel 6 (Mus musculus) (UniProt Q61143). The experiment in a line: TRPC6 blockade by TRPC4 inhibitor hits – cell-based, HEK293, membrane potential dye, duplicate, selectivity assay for TRPC4 inhibitor project, confirmation (AID 434948;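 active means active in primary screen and both duplicates, each dropping signal beyond three positive-control SD with fluorescence still positive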). The note with it: HEK293 TRPC6, membrane potential dye fluorescence, at 10 µM; inhibition: active compounds read high, stimulated with maximal-effect acetylcholine unless noted; outcome: stimulated with maximal-effect acetylcholine unless noted.
Short transient receptor potential channel 6 (Mus musculus), sequence (Q61143 whole entry, looked up): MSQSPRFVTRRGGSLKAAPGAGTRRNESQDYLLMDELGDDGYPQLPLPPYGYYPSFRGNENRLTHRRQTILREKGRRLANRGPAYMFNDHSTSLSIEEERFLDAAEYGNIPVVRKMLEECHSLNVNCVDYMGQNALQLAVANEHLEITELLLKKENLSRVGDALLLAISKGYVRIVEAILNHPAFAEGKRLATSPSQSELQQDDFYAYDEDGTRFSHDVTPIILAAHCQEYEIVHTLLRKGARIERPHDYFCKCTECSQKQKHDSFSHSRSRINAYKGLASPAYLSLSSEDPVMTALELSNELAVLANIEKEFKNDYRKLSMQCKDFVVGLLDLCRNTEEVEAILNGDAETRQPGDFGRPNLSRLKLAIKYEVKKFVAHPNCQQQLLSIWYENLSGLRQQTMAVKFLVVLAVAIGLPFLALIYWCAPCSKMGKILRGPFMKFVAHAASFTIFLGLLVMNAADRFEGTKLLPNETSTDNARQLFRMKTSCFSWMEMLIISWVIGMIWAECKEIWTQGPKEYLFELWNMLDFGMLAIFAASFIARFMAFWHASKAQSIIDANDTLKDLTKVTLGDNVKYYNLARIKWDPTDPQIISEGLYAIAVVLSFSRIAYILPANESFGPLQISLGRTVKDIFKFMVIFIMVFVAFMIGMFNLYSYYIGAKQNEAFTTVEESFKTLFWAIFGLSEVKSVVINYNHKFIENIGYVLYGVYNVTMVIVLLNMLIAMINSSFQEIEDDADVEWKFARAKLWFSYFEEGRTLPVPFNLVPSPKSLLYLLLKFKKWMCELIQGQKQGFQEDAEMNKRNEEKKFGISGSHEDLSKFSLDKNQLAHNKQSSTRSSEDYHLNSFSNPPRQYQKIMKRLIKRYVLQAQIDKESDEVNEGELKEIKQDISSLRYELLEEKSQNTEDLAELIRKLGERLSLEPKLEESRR

Experiment [11] has the same target. The experiment in a line: TRPC6 opening by TRPC4 activator hits – cell-based, HEK293, membrane potential dye, duplicate, selectivity assay for TRPC4 activator project, confirmation (AID 434950;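 active means membrane potential signal rise above negative control mean plus 3 SD in both duplicates, also active in the earlier TRPC4 screen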). Conditions: HEK293 TRPC6, membrane potential fluorescence, at 10 µM; activation: active compounds read high; outcome: activation.
Experiment [12] shares this target. The experiment in a line: positive modulators of mouse TRPC6 channel – HEK293 cells, membrane potential dye, duplicate, selectivity assay for TRPC4 potentiator project, confirmation (AID 434952;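 active means compound raising the membrane signal above positive-control mean plus 3 SD in both repeats, and a primary screen hit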). The note with it: HEK293 TRPC6, membrane potential dye fluorescence, at 10 µM; maximal acetylcholine added after compound unless noted.
The target in experiment [13] is Short transient receptor potential channel 4 (Mus musculus) (UniProt Q9QUQ5). The experiment is described as follows: calcium flux activators in TRPC4/5HT1a cells, counter-screen for TRPC4 activator project, cell-based, second counter screen, HEK293 TRPC4/5HT1a, Fluo-4 (AID 434977;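 active means calcium signal rise above buffer-control mean plus 5 SD in both duplicates, and also a hit in the primary screen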). Conditions: Fluo-4 calcium flux, at 10 µM; active compounds read high.
A short description of experiment [14]: serotonin-gated TRPC4 signal block – cell-based, second counter screen, HEK293 TRPC4/5HT1a, Fluo-4, counter-screen for TRPC4 inhibitor project, confirmation (AID 434978;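 active means primary screen active whose calcium signal fell more than 3 SD beyond the full-serotonin control mean in both duplicate plates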;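 on outcome: serotonin given first at submaximal then at maximal dose after compound preincubation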). Conditions: Fluo-4 calcium flux, at 10 µM; inhibition: active compounds read high, serotonin added to trigger calcium flux unless noted; outcome: serotonin added to trigger calcium flux unless noted. On the technique in general: The purpose of a counterscreen is to sort out artefacts and off-target activity.

Experiment [15] relates to TRPC4 (mouse), co-expressed with 5HT1a in HEK293. The experiment in a line: enhancement of serotonin-evoked TRPC4 response – cell-based, second counter screen, HEK293 TRPC4/5HT1a, Fluo-4, counter-screen for TRPC4 potentiator project, confirmation (AID 434979;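 active means signal rise over 3 SD above mean of control wells given weak agonist, in both repeats and first screen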). Conditions: Fluo-4 calcium flux, at 10 µM; outcome: serotonin added at its EC20 dose unless noted; potentiation: active compounds read high, serotonin added at its EC20 dose unless noted.

A short description of experiment [16]: nonspecific calcium rise without TRPC4 – cell-based, HEK293 mu-opioid receptor line, counter-screen for TRPC4 activator project, confirmation (AID 449723;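 active means hit in primary screen, with calcium signal over 5 SD above buffer well mean in both duplicates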;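 further: counter screen cells carry the mu-opioid receptor alone and lack TRPC4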). The note with it: HEK293 mu-opioid cells, Fluo-4 calcium fluorescence, at 10 µM; active compounds read high.
Experiment [17] is described as follows: nonspecific potentiation of DAMGO calcium response – cell-based, HEK293 mu-opioid receptor line, counter-screen for TRPC4 allosteric potentiator project, confirmation (AID 449724;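 active means calcium signal rise more than 3 SD above the low-dose agonist control mean, in both duplicate plates and the primary screen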;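 further: HEK293 cells carrying mu-opioid receptor only with no TRPC4 channel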). Conditions: HEK293 mu-opioid receptor cells, Fluo-4 calcium flux, at 10 µM; compound added before EC20 DAMGO stimulus unless noted.

As for `Nc1ccccc1-[n+]1c(-c2ccccc2)cc(-c2ccccc2)cc1-c1ccccc1`, the result in experiment [1], in [2], in [4], in [5], in experiment [6] and in experiment [7] was inactive. Further, the result in [8], in [9], in experiment [10], in [11], in [12] and in experiment [13] was inactive. Also, the outcome in [14], in [16] and in experiment [17] was inactive. The potentiation is 27% (active) in experiment [3] and 20.7% (active) in experiment [15].
Take `CC(Cc1ccccc1Sc1ccccc1O)N(C)C` (stereo unspecified): the outcome in experiment [1], in [2], in experiment [3], in experiment [4], in [7] and in experiment [8] was inactive. The compound was called inactive in [11], in experiment [12], in [13], in experiment [15], in [16] and in [17]. For the same compound, the inhibition in experiment [5] was 99% (active); in [6] it was 70% (active); in [10], 50.5% (active); in [14], 33% (active).
Regarding `CCN1CCN(Cc2cc(Br)ccc2O)CC1`, the result in experiment [1], in experiment [2], in experiment [5], in [6], in experiment [7] and in experiment [9] was inactive. Besides, the compound was called inactive in [10], in [11], in experiment [12], in experiment [13], in experiment [14] and in [16]. Moreover, the outcome in experiment [17] was inactive. Also, the figures for the potentiation in experiment [3], in [4] and in experiment [15] were 19% (active), 22% (active) and 16.8% (active), respectively.
Turning to `O=C(Cc1ccccc1)N1CCN(Cc2cccc(Br)c2)CC1`, the result in experiment [1], in [2], in experiment [3], in experiment [4], in experiment [6] and in experiment [7] was inactive. Further, the outcome in experiment [8], in experiment [10], in experiment [11], in experiment [12], in [13] and in experiment [15] was inactive. Besides, the outcome in [16] and in experiment [17] was inactive. Moreover, the inhibition is 81% (active) in [5] and 37.8% (active) in experiment [14].
Regarding `CCC1=Nc2cc(C(=O)N3CCC4(CC3)OCCO4)ccc2Sc2ccc(C)cc21`, the outcome in experiment [1], in experiment [2], in [3], in [4], in [6] and in [7] was inactive. Further, the outcome in experiment [8], in [11], in experiment [13] and in [16] was inactive. The inhibition in [5] was 74% (active). Moreover, the outcome in experiment [10], in [12], in experiment [14], in [15] and in experiment [17] was “inactive [setting not given]” each time.
For the compound `CCN(CC)CC(=O)Nc1ccc(Cl)cc1C(=O)c1ccccc1`, the result in experiment [1], in experiment [2], in experiment [3], in [4], in [6] and in [7] was inactive. For the same compound, the outcome in [8], in [10], in experiment [11], in experiment [12], in experiment [13] and in experiment [15] was inactive. Besides, the outcome in experiment [16] and in experiment [17] was inactive. Also, the inhibition is 89% (active) in experiment [5] and 33.6% (active) in experiment [14].
With `CCOC(=O)C1(CCc2ccccc2)CCN(Cc2cccc3c2OCO3)CC1`, the outcome in experiment [1], in experiment [2], in experiment [3], in experiment [4], in [6] and in experiment [7] was inactive. In addition, the outcome in experiment [8], in experiment [10], in experiment [11], in [12], in experiment [13] and in [14] was inactive. Besides, the result in experiment [15], in experiment [16] and in [17] was inactive. The inhibition in [5] was 102% (active).
Regarding `CC(C)CN(CC(C)C)c1ccc(C=C2C(=O)NC(=S)NC2=O)cc1[N+](=O)[O-]`, the result in experiment [1], in [2], in experiment [3], in experiment [4], in experiment [7] and in experiment [8] was inactive. In addition, the compound was classed as inactive in experiment [11], in [13] and in experiment [16]. Besides, the inhibition in experiment [5] is 98% (active); in experiment [6] it was 52% (active); in experiment [14] it was 8.19% [active compounds read high] (active). The outcome in [10], in experiment [12], in experiment [15] and in [17] was “inactive [setting not given]” in each case.
For `N=c1n(CCO)c2ccccc2n1Cc1ccccc1`, the outcome in [1], in experiment [2], in experiment [3], in experiment [4], in experiment [7] and in experiment [8] was inactive. The compound was classed as inactive in [10], in experiment [11], in experiment [12], in experiment [13], in experiment [15] and in [16]. Moreover, the outcome in [17] was inactive. The inhibition in experiment [5] was 86% (active); in [6] it was 48% (active); in experiment [14], 42.9% (active).
Turning to `CN(CCOc1ccc(C=C2C(=O)NC(=O)NC2=O)cc1)c1ccccn1`, the outcome in experiment [1], in [2], in experiment [3], in [4], in [6] and in experiment [7] was inactive. Further, the result in [8], in experiment [9], in experiment [11], in experiment [13] and in [16] was inactive. For the same compound, the inhibition in experiment [5] is 61% (active). For the same compound, the outcome in experiment [10], in [12], in experiment [14], in [15] and in experiment [17] was “inactive [setting not given]” throughout.
Consider `CCOc1c(Cl)cc(CNC(C)C(O)c2ccccc2)cc1OC` (stereo unspecified), for which the outcome in experiment [1], in experiment [2], in experiment [3], in experiment [4], in experiment [6] and in experiment [7] was inactive. The outcome in experiment [8], in [10], in experiment [11], in [12], in experiment [13] and in experiment [14] was inactive. Besides, the outcome in experiment [15], in experiment [16] and in [17] was inactive. Moreover, in [5], the inhibition is 99% (active).
Take `COc1ccc(OC)c(N2Cc3ccccc3C2=N)c1`: the outcome in [1], in experiment [2], in experiment [3], in experiment [4], in [7] and in experiment [8] was inactive. In addition, the call in experiment [10], in [11], in [12], in experiment [13], in [15] and in experiment [16] was inactive. Moreover, the result in experiment [17] was inactive. In addition, the inhibition in experiment [5] is 96% (active); in experiment [6] it was 56% (active); in experiment [14], 21.8% (active).
As to `CCOC(=O)C(O)(c1ccc(NC(=S)NC(=O)c2ccc(Cl)cc2Cl)c(C)c1)C(F)(F)F` (stereo unspecified), the result in [1], in experiment [2], in experiment [3], in experiment [5], in experiment [6] and in [7] was inactive. In addition, the outcome in experiment [9], in experiment [10], in experiment [11], in experiment [12], in experiment [13] and in [14] was inactive. Further, the outcome in [16] and in experiment [17] was inactive. For the same compound, the potentiation in experiment [4] was 31% (active); in experiment [15], 28.1% (active).
As for `CCOC(=O)C1(CCc2ccccc2)CCN(Cc2ccco2)CC1`, the result in experiment [1], in experiment [2], in [3], in [4], in [6] and in experiment [7] was inactive. Moreover, the result in experiment [8], in experiment [10], in [11], in experiment [12], in experiment [13] and in experiment [14] was inactive. In addition, the result in experiment [15], in [16] and in experiment [17] was inactive. In [5], the inhibition is 94% (active).
